# Experimental data reported in PubChem BioAssay (NCATS).
# Results filed as inconclusive are left out. The source made the active and inactive calls. The call rests on the fitted dose curve; in most records, active means well fitted inhibition curve with a large enough effect; inconclusive means small, poorly fitted or top-dose-only effect; inactive means flat fitted curve, though single readings scatter.
# Molecular target: Glutathione peroxidase 1 (Homo sapiens) (UniProt P07203)
# Experiment: Primary qHTS Assay for Inhibitors of Recombinant Selenoprotein Glutathione Peroxidase 1 (GPX1) (AID 1845191); further: nearly all actives have a fitted effect of over 65% in size
# Conditions: recombinant GPX1, GR-coupled NADPH fluorescence, 15 min; series mostly up to 48.8 µM; activity, negative = inhibition: at the top concentration
# Description: Assay Provider: Elias S.J. Arner MD PhD.
# Department of Medical Biochemistry and Biophysics
# Karolinska Institutet, Solna, Stockholm, Sweden
# Selenoprotein glutathione peroxidases (GPX), like the ubiquitously expressed GPX1 and the ferroptosis modulator GPX4, enact their antioxidant activities by reducing hydroperoxides using glutathione. […] GPX1 and GPX4 inhibitors have thus shown promise as anti-cancer agents. Existing inhibitors are often promiscuous, or modulate GPX activity only indirectly, so novel direct inhibitors identified through screening against GPX1 and GPX4 could be valuable. Here, we developed optimized glutathione reductase (GR)-coupled GPX assays for the biochemical high-throughput screen (HTS) of almost 12,000 compounds with known mechanisms of action. Initial hits were triaged using a GR counter-screen, assessed for isoform specificity using a separate GPX2 assay, and were assessed for general selenocysteine-targeting activity using a thioredoxin reductase (TXNRD1) assay. With this suite of assays, we identified novel GPX1/GPX2- and GPX4-specific inhibitors and can here present a validated pipeline for future discovery research for selenoprotein-targeting agents.
# SEQUENCE No. (e.g., 1, 2, 3, etc.); […] (e.g., Cells, Incubation, Reagent, etc.); VALUE; DESCRIPTION.
# 1; Reagent 1; 3 uL; GPx1 enzyme or no enzyme control in 1536-well, black, solid Greiner assay plate.
# 2; Compound; 25 nL; Kalypsis pin tool (Wako USA) equipped with a 1536-well pin head.
# 3; Incubation; 30 min; room temperature.
# 4; Reagent 2; 1 uL; 10 nM GPX1, 1 mM GSH, 0.5 mM CHP, 0.5 mM NADPH, 100 nM GR, 0.01% BSA substrate
# 5; Detection; Fluorescence; ViewLux microplate reader, excitation 340 nm and emission 450 nm.
# 6; Incubation; 15 min; room temperature.
# 7; Detection; Fluorescence; ViewLux microplate reader, excitation 340 nm and emission 450 nm.
# NOTES (numbers refer to Sequence numbers above)
# 1. 3 uL of 16.66 nM GPX1 and 0.016% BSA in assay buffer (50 mM Tris-HCl, 2 mM EDTA (pH 7.5), 150 mM NaCl) was added to columns 3-48 of 1536-well assay plates using a BioRAPTR Flying Reagent Dispenser (Let's Go Robotics (LGR), Carlsbad, CA). A no-enzyme control (0.01% BSA in TES assay buffer) was added to columns 1-2.
# 2. 25 nL of test compounds and DMSO controls were added to each well with a pin tool (Kalypsys).
# 3. The assay plates were incubated for 30 minutes at room temperature.
# 4. 1 uL of master mix (500 nM glutathione reductase (GR), 5 mM reduced glutathione (GSH), 2.5 mM NADPH in assay buffer) was added. 1 uL of cumene hydroperoxide (CHP) ([2.5 mM] in 50% EtOH) was then added within 5 minutes to initiate the reaction. Final concentrations were: 10 nM GPX1, 1 mM GSH, 0.5 mM CHP, 0.5 mM NADPH, 100 nM GR, 0.01% BSA.
# 5. Initial fluorescence readout (t=0) at 340/450 nm was measured using a ViewLux multimodal detector (PerkinElmer, Waltham, MA).
# 7. Endpoint fluorescence readout (t=15) at 340/450 nm was measured 15 min after room temperature incubation.
# On the % scale 0 is the no-effect control and ±100 the full control effect.
# Chain of Glutathione peroxidase 1 (Homo sapiens) (P07203 whole entry, looked up): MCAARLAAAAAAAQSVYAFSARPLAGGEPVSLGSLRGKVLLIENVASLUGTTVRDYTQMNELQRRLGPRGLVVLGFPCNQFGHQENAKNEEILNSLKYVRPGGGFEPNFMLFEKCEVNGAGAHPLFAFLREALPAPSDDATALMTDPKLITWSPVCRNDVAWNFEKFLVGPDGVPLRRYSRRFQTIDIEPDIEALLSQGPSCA
SMILES,"activity, negative = inhibition",outcome,Potency
Cc1cccc(C2CN(C)CCc3c2cc(O)c(O)c3Cl)c1 (stereo not given),-12.3% (inactive),–,–
CN1CCN(c2nc3cc(C(F)(F)F)ccc3n3cccc23)CC1,-16% (inactive),–,–
O=C(O)C1CCCNC1 (stereo not given),-5.05% (inactive),–,–
CNc1ncnc2c1ncn2[C@H]1C[C@H](OP(=O)(O)O)[C@@H](COP(=O)(O)O)O1,-10.6% (inactive),–,–
CCCN(CCc1ccccc1)C1CCc2c(O)cccc2C1 (stereo not given),–,inactive,–
N[C@@H](Cc1c[nH]c2ccccc12)C(=O)O,–,inactive,–
C[C@H](O)C(=O)C1=Nc2c(nc(N)[nH]c2=O)NC1,-25.3% (inactive),–,–
C=CCNc1ncnc2ccc(Br)cc12,–,inactive,–
CCCCCCC/C=C\CCCCCCCCC(=O)O,-21.2% (inactive),–,–
CNC(=O)c1cc2c(cn1)[nH]c1ccccc12,-0.715% (inactive),–,–
CC(C)(C)c1cc(/C=C(\C#N)C(N)=S)cc(C(C)(C)C)c1O,–,inactive,–
CC(C)NC[C@H](O)COc1cccc2ccccc12,–,inactive,–
COc1ccc(NC(=O)c2ccc(-c3ccc(-c4noc(C)n4)cc3C)cc2)cc1N1CCN(C)CC1,–,inactive,–
O=C1C2C=CC=CC2=NC(=S)N1CCN1CCC(=C(c2ccc(F)cc2)c2ccc(F)cc2)CC1 (stereo not given),1.21% (inactive),–,–
O=c1[nH]c2cc(Cl)ccc2c(O)c1-c1ccc(Oc2ccccc2)cc1,-23.6% (inactive),–,–
NC(N)=[N+]1CCc2ccccc2C1,-2.65% (inactive),–,–
C[C@H]1CC2C3CCC4=CC(=O)C=C[C@]4(C)[C@@]3(Cl)[C@@H](O)C[C@]2(C)[C@@]1(O)C(=O)CO (stereo not given in full),–,inactive,–
OC[C@H]1O[C@H](n2cnc3c(N[C@H]4CCC[C@@H]4O)ncnc32)[C@H](O)[C@@H]1O,-17.2% (inactive),–,–
O=c1onc2n1-c1cc(Br)ccc1OC2,-7.5% (inactive),–,–
CN(C)CCC(c1ccc(Br)cc1)c1ccccn1 (stereo not given),–,–,inactive

SMILES,"activity, negative = inhibition",outcome,Potency
N[C@@H](Cc1ccc(F)cc1)C(=O)O,0.799% (inactive),–,–
N#Cc1cc([N+](=O)[O-])c2sc(C(N)=O)[n+]([O-])c2c1,-6.17% (inactive),–,–
CC(=O)SC1CC2=CC(=O)CC[C@]2(C)C2CC[C@@]3(C)C(CC[C@@]34CCC(=O)O4)C12 (stereo not given in full),-23.5% (inactive),–,–
CCCCCCCCCCC/C=C\C(C)(C)/C=C\CCCC(=O)O,1.66% (inactive),–,–
Cc1ccccc1/C=C/C1=NCCN1,–,inactive,–
OC[C@H]1NC[C@@H](O)[C@@H]1O,1.54% (inactive),–,–
CNc1cc(NS(=O)(=O)c2ccc(N)cc2)nc(NC)n1,-14.3% (inactive),–,–
CN(CC[C@@H](Oc1ccc(C(F)(F)F)cc1)c1ccccc1)CC(=O)O,-12.4% (inactive),–,–
CC(N)=O,3.68% (inactive),–,–
O=S(=O)(c1cccc2c(Cl)cccc12)N1CCCNCC1,–,inactive,–
C=CC1(C)CC(=O)C2(O)C(C)(O1)C(OC(C)=O)C(O)C1C(C)(C)CCC(O)C12C (stereo not given),-19.1% (inactive),–,–
Cn1ccnc1,-12.8% (inactive),–,–
NC1(C(=O)O)CCc2cc(C(=O)O)ccc21 (stereo not given),–,inactive,–
O=C1Cc2c([nH]c3ccc(Br)cc23)-c2ccccc2N1,–,–,inactive
C[C@](Cc1ccc(O)c(O)c1)(NN)C(=O)O,–,inactive,–
NC1CCN(O)C1=O (stereo not given),–,inactive,–
O=C(OCCN1CCOCC1)C1(c2ccccc2)CCCCC1,–,inactive,–
CC1=C(C(=O)O)N2C(=O)[C@@H](NC(=O)C(N)C3=CCC=CC3)[C@H]2SC1 (stereo not given in full),-7.72% (inactive),–,–
Brc1c(Br)c(Br)c2[nH]cnc2c1Br,–,inactive,–
CN1CCc2cc(Cl)c(O)cc2[C@@H](c2ccccc2)C1,–,inactive,–
